HBB splice mod: hemoglobin beta splicing modulation | HBB splicing reporter cell assay, activation; EGFP reporter with mutant IVS2-654 intron; response scale: normalised to 500 nM splice-correcting PNA | Potency, µM (highest dose often 46.1 µM), hits mostly activators | actives 0.06% (n = 65,000)
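Compounds were applied for 2 days to HeLa EGFP-654 cells, 500/well in Optimem with 2% FCS. The reporter's EGFP is disrupted by mis-splicing of beta-globin intron IVS2-654. Readout: summed well GFP fluorescence from 488 nm laser scanning; reference was 500 nM antisense […] 654 PNA.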
UbGFP stabilizer: proteasome inhibitors stabilizing ubiquitin-GFP reporter | Ubiquitin-GFP reporter cells, proteasome inhibition, GFP fluorescence; response scale: untreated = 0%, 10 µM MG-132 = 100% | Potency, µM (series often up to 45.9 µM), most hits filed as activators | 67,000 tested, under 10 active | AID 526; active = well fitted activation curve with a large enough effect, not every such curve was filed as active; inconclusive = small, poorly fitted or top-dose-only effect, or another doubt; inactive = no such curve, though single readings can be large or run the other way
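GFP accumulation read-out: laser plate cytometry counting ubiquitin(G76V)-GFP-expressing U2OS cells after 4 hr compound exposure at 37 °C. Titrations spanned 46 uM to 2.9 nM; 0% = basal, 100% = 10 uM MG-132; concentration-response curves fitted.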
TSHR ag: activates the human thyroid stimulating hormone receptor; P16473; HEK293-CNG-TSHR cells (CNG channel as cAMP sensor), membrane potential dye, cAMP; Potency, µM (highest dose often 57.1 µM), usual class: activators; actives 0.48% (n = 73,000); AID 926; active = well fitted activation curve with a large enough effect in the main read-out, with a control signal flat, not every such curve was filed as active; inconclusive = small, poorly fitted or top-dose-only effect, or a change in a side signal; inactive = no such curve, though single readings can be large or run the other way; reference of the percent scale not stated here;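 also: the control signal comes from parental cells without the receptor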
Target sequence (P16473 whole entry, looked up): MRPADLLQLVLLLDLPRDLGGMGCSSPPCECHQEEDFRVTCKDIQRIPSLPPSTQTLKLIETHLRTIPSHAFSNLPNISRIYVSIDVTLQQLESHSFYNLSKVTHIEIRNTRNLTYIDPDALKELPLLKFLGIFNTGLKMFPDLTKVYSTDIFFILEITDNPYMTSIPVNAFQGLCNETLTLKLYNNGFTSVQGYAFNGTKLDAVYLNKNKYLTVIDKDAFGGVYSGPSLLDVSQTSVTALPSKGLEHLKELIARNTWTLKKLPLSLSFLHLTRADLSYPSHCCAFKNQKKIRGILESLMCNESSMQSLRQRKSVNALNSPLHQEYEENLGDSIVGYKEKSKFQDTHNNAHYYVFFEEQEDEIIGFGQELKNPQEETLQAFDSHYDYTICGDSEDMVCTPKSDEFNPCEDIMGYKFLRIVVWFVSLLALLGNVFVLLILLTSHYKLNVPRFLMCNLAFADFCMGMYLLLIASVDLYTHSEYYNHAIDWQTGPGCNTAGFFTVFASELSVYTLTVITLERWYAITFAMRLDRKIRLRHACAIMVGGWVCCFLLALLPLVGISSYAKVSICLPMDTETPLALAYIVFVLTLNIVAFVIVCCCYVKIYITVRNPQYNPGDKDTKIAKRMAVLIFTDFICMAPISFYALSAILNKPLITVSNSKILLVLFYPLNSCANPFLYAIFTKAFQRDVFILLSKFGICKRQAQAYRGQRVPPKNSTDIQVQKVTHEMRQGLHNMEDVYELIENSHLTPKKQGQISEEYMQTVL
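cAMP rise detected as CNG-channel membrane depolarization by fluorescent dye (emission 590 nm), 30 min after compound, following 60 min dye loading containing 100 uM RO 20-1724 at room temperature. Cells: TSHR/CNG HEK 293, with parental CNG HEK 293 as control.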
Epigenetic mod: epigenetic modulators derepressing GFP locus in mouse cells. mouse C127i GFP locus derepression, cytometry, 30 h. Potency, µM (doses to about 46.1 µM). actives 0.09% (n = 68,000). AID 597
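Derepression screen: silenced CMV-GFP reporter in murine C127i cells, 30 h compound incubation at 37 C, washed cells imaged by laser-scanning cytometer to enumerate GFP-expressing objects of 20 to 120 um.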
HEK293 cAMP ctrl: raises cAMP in parental HEK293 cells, TSHR agonist counter-screen; parental HEK293 CNG cAMP sensor, membrane potential fluorescence; Potency, µM (doses to about 57.1 µM), hits mostly activators; actives 2.5% (n = 73,000); AID 938; also: nearly all actives have a fitted effect of over 55% in size
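Counterscreen for endogenous-receptor signalling: CNG-channel HEK 293 cells report cAMP rise by membrane depolarization. After 60 min dye equilibration with 100 uM RO 20-1724, compounds incubated 30 min before bottom-read fluorescence at 590 nm.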
Numbers stand for hits; i = inactive; ? = inconclusive; nt = no result given; [ ] = another dose, or the depositor's remark. Only some compounds are listed: those with a hit (about 3% of all), similar ones and a draw of the others. Unless noted, calls follow the shape of the dose curve; as a rule, active = well fitted curve in the direction sought with a large enough effect; inconclusive = small, poorly fitted or top-dose-only effect, or another doubt; inactive = no such curve, though single readings can be large; an effect the other way counts as inactive or inconclusive.

SMILES	HBB splice mod	UbGFP stabilizer	TSHR ag	Epigenetic mod	HEK293 cAMP ctrl
CCOc1ncccc1C(=O)Nc1ccccc1C(=O)NCc1ccc2c(c1)OCO2	i	i	?	i	?
CCOc1ccc(-c2nnc3sc(COc4ccc(Cl)cc4)nn23)cc1	i[0.369 µM]	i	?	i	25µM
Cc1nc2ncnn2c(N2CCN(C(c3ccccc3)c3ccccc3)CC2)c1C	i	i	?	i	32µM
Cc1cc(NC(=O)c2cc(-c3cccnc3)nc3c(C)c(C)ccc23)no1	i	i	?	i	25µM
C[C@H](C(=O)c1ccccc1)[C@@H](c1ccccc1)N1CCOCC1	i[9.22 µM]	i[9.17 µM]	?	i[9.22 µM]	?
COc1cc2c(cc1OC)[C@@H]1C(=O)c3ccc4c(c3O[C@@H]1CO2)C=CC(C)(C)O4	nt	i	?	i	20µM
CSc1nc(N)c2ncn([C@@H]3O[C@@H](COP(=O)(O)OP(=O)(O)O)[C@@H](O)[C@H]3O)c2n1	i	i	i	i	i
CCOC(=O)Cn1nnnc1C(CC)N(Cc1cccs1)Cc1cc2cc(C)ccc2[nH]c1=O (stereo not given)	nt	i	?	i	4µM
CCCCCCC1=Cc2cc(OC)c(OC)cc2C(C2(C(=O)OCC)CCCC2=O)O1 (stereo not given)	i[9.22 µM]	nt	i[11.4 µM]	nt	i[11.4 µM]
CCCCn1c(SCC(=O)N2CCC(C)CC2)nc2cc(S(N)(=O)=O)ccc21	i	i	i[11.4 µM]	i	i
C[C@@H](c1ccccc1)N1C(=O)[C@H]2[C@@H]3[C@H](O)C=CC(=O)[C@H]3CC[C@H]2C1=O	i[9.22 µM]	nt	i[11.4 µM]	nt	i[11.4 µM]
O=C(CCn1nc(-c2ccccc2)c2ccccc2c1=O)N1CCN(c2ccccc2)CC1	i[1.84 µM]	i	?	i	25.1µM
COc1cccc(Nc2ncc3nc(CCc4ccccc4)c(=O)n(Cc4cccs4)c3n2)c1	?	i	?	i[9.22 µM]	?
Cc1nc(Nc2ccncc2)c2oc3ccccc3c2n1	i	i	i	i	i
COc1ccc(N(C(=O)c2ccco2)S(=O)(=O)c2cccs2)cc1	i	i	?	i	?
N[C@H](CS(=O)O)C(=O)O	i	i	?	i	?
COc1cccc(C(=O)Nc2cccc(-c3nc4ncccc4o3)c2C)c1	i	i	?	i	16µM
CN1CCc2cc(Cl)c(O)cc2[C@@H](c2ccccc2)C1	nt	i	?	i	25µM
CCOc1ccc(-c2nnc3sc(COc4ccc(C)cc4)nn23)cc1	i[0.369 µM]	i	?	i	20µM
CCOC(=O)c1oc2ccccc2c1CSc1nnc(-c2ccco2)o1	i	i	?	i	?
COc1ccc2[nH]cc(CCNc3nc(-c4ccc(N(C)C)cc4)nc4ccccc34)c2c1	i	i	?	i[9.22 µM]	i
C[C@H]1CC(C)(C)C[C@@](OCCN2CCCCC2)(c2ccccc2)C1	i[9.22 µM]	i[9.17 µM]	?	i[9.22 µM]	5µM
O=C(CCC1N=C2c3ccccc3N=C(SCc3ccc(Cl)cc3)N2C1=O)NCc1ccco1 (stereo not given)	i	i	?	i	20µM
CCOC(=O)Cc1csc(NC(=O)COc2ccc(N(C)S(=O)(=O)c3cccs3)cc2)n1	i	i	?	i	13µM
C=C1CC[C@H]2C(C)(C)[C@H](O)CC[C@]2(C)[C@@H]1COc1ccc2ccc(=O)oc2c1	nt	i	?	i[9.22 µM]	?
SMILES	HBB splice mod	UbGFP stabilizer	TSHR ag	Epigenetic mod	HEK293 cAMP ctrl
COc1cccc(OCc2nnc(SCC(=O)OC3CCCCC3)n2C)c1	nt	i	?	i	16µM
Cc1ccc(Cl)cc1NC(=O)CC(O)(C(F)(F)F)C(F)(F)F	i	i	?	i	6.31µM
COC(=O)[C@@H]1C[C@H]1[C@@H](NC(=O)OCc1ccccc1)c1ccccc1	i	nt	?	nt	?
CCCCC[C@H](O)/C=C\[C@@H]1[C@H](O)CC(=O)[C@@H]1CCCCCCC(=O)O	i	i	?	i	0.0025µM
Cc1ccc(C2C3CSCC=C3C(C#N)=C(N)C2(C#N)C#N)cc1 (stereo not given)	?	i	25µM	i	i
CCOC(=O)c1ccccc1NC(=O)C1COc2ccccc2O1 (stereo not given)	i	i	?	i	25µM
COc1ccc(S(=O)(=O)N(CC(=O)Nc2ccc3c(c2)OCO3)c2ccccc2OC)cc1	i	i	6.3µM	i	i
C=CCN=C1SC(C)C(=O)N1S(=O)(=O)c1ccccc1 (stereo not given)	i	i	3.2µM	i	i
O=C1O/C(=C\Br)CC[C@@H]1c1cccc2ccccc12	i	i	i	i	i
Sc1ccc2ccccc2c1CNCc1ccccc1	i[9.22 µM]	i[9.17 µM]	i[11.4 µM]	i[9.22 µM]	i[11.4 µM]
CC(c1ccco1)N(C(=O)COc1ccc(Cl)cc1Cl)c1ccccn1 (stereo not given)	i	i	?	i	25.1µM
CO[C@H]1COC(=O)[C@@H](C)COC(=O)[C@@H](COCc2ccccc2)NC(=O)C/C=C\[C@H]1C	i[9.22 µM]	nt	i[11.4 µM]	nt	i[11.4 µM]
Cc1ccc(-n2nnnc2SCC(N)=O)c(C)c1	i	i	i	i	i
C/C(=N/O)c1ccc2cc(Br)c3ccccc3c2c1	i[9.22 µM]	i[9.17 µM]	i[11.4 µM]	i[9.22 µM]	i[11.4 µM]
CCCCOn1c(C)c(C(=O)OCC)c2c3nonc3ccc21	i	i	?	i	13µM
CO[C@H]1COC(=O)[C@H](C)NC(=O)C/C=C\[C@@H](C)[C@H](OC)COC(=O)C/C=C\[C@@H]1C	i[9.22 µM]	nt	i[11.4 µM]	nt	i[11.4 µM]
CCOC(=O)C1=C(C)NC(C)=C(C(=O)OCC)C1c1ccc(O)cc1	i	i	?	i	?
Nc1nonc1-c1nc2ccccc2n1CC(=O)N1CCN(c2ccc(F)cc2)CC1	i	i	?	i	25µM
Cc1cc(C)c(S(=O)(=O)Nc2ccccc2C(F)(F)F)c(C)c1	nt	i	?	i	40µM
CCCn1c(=O)c2ccccc2n2c(SCCOc3ccccc3F)nnc12	i	i	?	i	?
O=C(NCc1ccc(Cl)cc1Cl)c1ccccn1	i	i	?	i	25µM
COc1ccc([C@@H]2OC[C@]3(COC(C)=O)[C@H](C)C=C(C)[C@@H]2[C@H]3C)cc1	nt	i	?	i[9.22 µM]	?
O=C(Cn1c(=O)n2ncnc2c2c3c(sc21)CCCC3)c1ccccc1	i	i	?	i	25µM
CC(=O)n1c(COS(C)(=O)=O)nc2ccccc21	i[9.22 µM]	i[9.17 µM]	i[11.4 µM]	i[9.22 µM]	i[11.4 µM]
Cc1cc(S(=O)(=O)Nc2ccccc2C(=O)O)ccc1F	nt	nt	i	nt	i
Clc1ccc(-c2nnc3sc(-c4ccc(Br)o4)nn23)cc1	i	i	nt	i	i
CCCCOc1ccccc1Cn1c(=O)oc2ccc(C)cc21	i	i	?	i	15.8µM

Screening data deposited in PubChem by National Center for Advancing Translational Sciences (NCATS).
